Results reported in PubChem BioAssay (NCATS).
Results filed as inconclusive are left out. Calls of active or inactive are those of the source. Unless noted, calls follow the shape of the dose curve; as a rule, active = well fitted curve in the direction sought with a large enough effect; inconclusive = small, poorly fitted or top-dose-only effect, or another doubt; inactive = no such curve, though single readings can be large; an effect the other way counts as inactive or inconclusive.

Legend:
[1] = biological target: Lysosomal acid glucosylceramidase (Homo sapiens) (UniProt P04062); assay: Glucocerebrosidase-p2 (AID 348; in the data active = potency below about 10 µM; also: potency is read from the fitted curve at half-maximal effect); details: purified GBA, blue fluorogenic substrate, 40 min
Lysosomal acid glucosylceramidase (Homo sapiens), sequence (P04062 whole entry, looked up): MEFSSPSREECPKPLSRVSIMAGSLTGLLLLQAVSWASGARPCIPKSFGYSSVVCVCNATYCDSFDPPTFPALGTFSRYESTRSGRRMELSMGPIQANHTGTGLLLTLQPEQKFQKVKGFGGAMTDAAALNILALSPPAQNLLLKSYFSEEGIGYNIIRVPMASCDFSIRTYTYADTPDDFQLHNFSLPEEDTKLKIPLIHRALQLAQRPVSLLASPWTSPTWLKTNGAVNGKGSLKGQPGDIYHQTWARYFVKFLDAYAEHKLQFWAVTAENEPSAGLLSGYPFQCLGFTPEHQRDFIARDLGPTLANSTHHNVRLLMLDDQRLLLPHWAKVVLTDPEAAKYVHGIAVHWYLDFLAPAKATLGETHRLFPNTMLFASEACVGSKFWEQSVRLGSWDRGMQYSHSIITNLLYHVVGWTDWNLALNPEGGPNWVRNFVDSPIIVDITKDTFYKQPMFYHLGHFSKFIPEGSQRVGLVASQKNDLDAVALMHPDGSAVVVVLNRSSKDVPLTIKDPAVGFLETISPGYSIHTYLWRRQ
In short: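 Compounds titrated from 0.6 nM upwards against 0.2 nM enzyme in pH 5.9 citric acid/KH2PO4, taurocholate, tween-20; blue fluorogenic substrate 80 uM, 40 min room temperature, stopped and read Ex 365/Em 440 for AC50.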

[2] = AP1 Signaling Pathway (AID 357; active = well fitted curve in either direction with a large enough effect, not every such curve was filed as active; also: % is scaled to controls: 0 for no effect and ±100 for the full control effect); details: ME-180 AP-1-bla reporter, EGF-induced, beta-lactamase ratio, 5 h; at 7.69 µM (top of the series) unless noted
In short: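 AP-1-bla ME-180 cells with beta-lactamase reporter under AP-1 response element, stimulated with EC50 EGF; compounds titrated, 5 hours at 37 degrees Celsius. CCF4 read at 460/530 nm ratio; positive and negative modulators judged by AC50.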

[3] = biological target: Cytochrome P450 1A2 (Homo sapiens) (UniProt P05177); assay: p450-cyp1a2 (AID 410; calls by dose curve; also: potency is read from the fitted curve at half-maximal effect)
In short: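 Luminescent readout of luciferin formed from Luciferin-ME by human CYP1A2; data normalized against complete inhibition by 57 uM furafylline. Enzyme 20nM, substrate 100uM at Km, 100mM KPO4 buffer, 60 min reaction at room temperature.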

[4] = NFAT Signaling Pathway (AID 444; active = well fitted curve in either direction with a large enough effect, not every such curve was filed as active;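 also: carbachol stimulus at about its EC50 of 1 µM final; % is scaled to controls: 0 for no effect and ±100 for the full control effect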); details: Jurkat NFAT-bla M1, carbachol, beta-lactamase ratio, 5 h; at 7.69 µM (top of the series) unless noted
In short: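 Read-out: CCF4 FRET ratio (460 nm/530 nm) after 1 h RT dye loading, used for %activity and AC50 from titration series. Cells: Jurkat NFAT-β-lactamase/M1 line, treated with compound plus 1 uM carbachol for 5 h, 37 °C.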

[5] = Stat Signaling Pathway (AID 446; active = well fitted curve in either direction with a large enough effect, not every such curve was filed as active;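 also: ME-180 cervical cancer cells given 40 pM IL-6 alongside compound; SIE-controlled beta-lactamase reporter measured as 460/530 nm FRET emission ratio; % is scaled to controls: 0 for no effect and ±100 for the full control effect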); details: ME-180 SIE beta-lactamase reporter, IL-6 stimulated, 5 h; at 7.69 µM (top of the series) unless noted
In short: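 ME-180 SIE-bla cells; overnight plating; cpd + IL-6 40 pM, 5 h, 37 C; LiveBLAzer 2.5 h RT; 460/530 nm emission ratio. Normalized to 300 pM IL-6 and 125 nM JAK inhibitor controls.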

[6] = biological target: Glucocorticoid receptor (Homo sapiens) (UniProt P04150); assay: GR-GFP Redistribution (AID 450;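 active = compounds whose dose series gives a full or clear partial fitted curve of increased nuclear translocation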; also: potency is read from the fitted curve at half-maximal effect); details: U2OS GR-GFP nuclear translocation, laser cytometry, 2 h
Glucocorticoid receptor (Homo sapiens), sequence (P04150 whole entry, looked up, the tested form may be a part): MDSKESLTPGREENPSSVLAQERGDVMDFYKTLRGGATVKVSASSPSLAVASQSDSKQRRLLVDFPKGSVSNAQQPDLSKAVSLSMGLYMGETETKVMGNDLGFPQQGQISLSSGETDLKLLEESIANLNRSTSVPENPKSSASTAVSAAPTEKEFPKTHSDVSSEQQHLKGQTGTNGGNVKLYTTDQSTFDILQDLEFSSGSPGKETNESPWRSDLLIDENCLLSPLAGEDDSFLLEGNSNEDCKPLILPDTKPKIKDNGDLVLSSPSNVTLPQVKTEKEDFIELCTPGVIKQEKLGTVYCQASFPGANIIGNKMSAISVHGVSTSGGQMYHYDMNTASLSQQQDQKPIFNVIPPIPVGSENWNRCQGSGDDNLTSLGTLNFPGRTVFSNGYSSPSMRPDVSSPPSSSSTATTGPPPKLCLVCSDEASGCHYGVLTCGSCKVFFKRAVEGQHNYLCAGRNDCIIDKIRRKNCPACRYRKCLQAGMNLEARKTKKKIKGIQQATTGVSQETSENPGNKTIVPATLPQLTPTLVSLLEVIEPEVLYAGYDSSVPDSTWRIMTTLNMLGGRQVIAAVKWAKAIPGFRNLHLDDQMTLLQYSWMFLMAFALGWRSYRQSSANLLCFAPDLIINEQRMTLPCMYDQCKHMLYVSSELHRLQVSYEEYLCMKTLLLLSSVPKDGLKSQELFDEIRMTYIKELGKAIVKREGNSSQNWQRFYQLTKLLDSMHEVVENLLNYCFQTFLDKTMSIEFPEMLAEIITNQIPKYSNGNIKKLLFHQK

[7] = biological target: Glucocorticoid receptor (Homo sapiens) (UniProt P04150); assay: GR-EFC Redistribution (AID 451; calls by dose curve; also: potency is read from the fitted curve at half-maximal effect); details: CHO-K1 GR-EFC translocation, beta-gal luminescence, 2 h
In short: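 Translocation of GR-ED fusion to nuclear EA restores b-gal, read by luminescence after 1 h room-temperature detection. Engineered CHO-K1 biosensor cells, 1,000/well, exposed 2 h at 37 C to titrations up to 46 uM final.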

[8] = biological target: Mitogen-activated protein kinase 10 (Mus musculus) (UniProt Q61831); assay: JNK3 AlphaScreen Assay (AID 530; active = well fitted curve in either direction with a large enough effect, not every such curve was filed as active;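 also: kinase came from lysate of stimulated human HepG2 cells; signal reports phosphorylation of biotinylated GST-cJun 1-79 at Ser73 with 10 µM ATP; % is scaled to controls: 0 for no effect and ±100 for the full control effect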)
In short: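 Compound titrations were preincubated 15 minutes at room temperature with substrate, antibody and pre-activated JNK3-containing HepG2 lysate. Reactions were started with 10 uM ATP and stopped with EDTA-containing bead buffer for AlphaScreen detection.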

[9] = biological target: 3',5'-cyclic-AMP phosphodiesterase 4B (Homo sapiens) (UniProt Q07343); assay: qHTS Assay for Inhibitors of PDE-IV (AID 607; active = well fitted activation curve with a large enough effect in the main read-out, with a control signal flat, not every such curve was filed as active; also: % of control where 0% means no effect)
3',5'-cyclic-AMP phosphodiesterase 4B (Homo sapiens), sequence (Q07343 whole entry, looked up): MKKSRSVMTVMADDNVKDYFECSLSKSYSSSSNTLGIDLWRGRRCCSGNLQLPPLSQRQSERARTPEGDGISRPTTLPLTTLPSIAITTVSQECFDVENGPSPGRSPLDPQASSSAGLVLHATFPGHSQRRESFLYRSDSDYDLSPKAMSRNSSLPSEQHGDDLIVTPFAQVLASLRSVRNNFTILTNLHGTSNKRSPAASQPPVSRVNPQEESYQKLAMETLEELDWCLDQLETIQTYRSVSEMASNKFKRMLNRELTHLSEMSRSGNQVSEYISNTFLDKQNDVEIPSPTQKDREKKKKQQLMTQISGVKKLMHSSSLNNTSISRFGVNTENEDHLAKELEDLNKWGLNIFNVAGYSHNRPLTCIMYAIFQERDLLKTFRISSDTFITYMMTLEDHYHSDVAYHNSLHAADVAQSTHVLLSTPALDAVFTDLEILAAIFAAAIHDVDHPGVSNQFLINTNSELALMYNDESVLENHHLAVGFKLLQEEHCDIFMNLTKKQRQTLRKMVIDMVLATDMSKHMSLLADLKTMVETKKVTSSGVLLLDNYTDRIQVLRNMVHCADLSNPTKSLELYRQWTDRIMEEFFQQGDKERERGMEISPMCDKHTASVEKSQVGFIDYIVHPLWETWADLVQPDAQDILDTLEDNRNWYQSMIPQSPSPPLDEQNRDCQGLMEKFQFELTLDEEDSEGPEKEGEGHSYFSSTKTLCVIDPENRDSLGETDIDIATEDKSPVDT
In short: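 ACTOne HEK293 cells carry a modified cAMP-gated CNG channel and express endogenous PDE4; plated 1000 cells/well, compounds up to 22.9 uM final. Membrane-potential dye fluorescence (ex 535/em 590) was read; parental cells received 10 uM forskolin + 100 uM RO 20-1724.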

[10] = qHTS Assay for Lipid Storage Modulators (AID 1519; calls by dose curve); details: Drosophila S3 cells, BODIPY lipid droplet/cell ratio, laser cytometry, cells loaded with oleic acid; for activity change, negative = inhibition: at 57.5 µM (top of the series)
In short: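 Cells seeded at 5,000 per well were treated with compounds over a concentration series and loaded with oleic acid (400 uM, as added). Lipid droplet fluorescence (488 nm excitation, 500-530 nm channel) was read by laser-scanning cytometry and normalized to 20 uM Triacsin C.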

[11] = biological target: Dual specificity protein kinase CLK4 (Homo sapiens) (UniProt Q9HAZ1); assay: qHTS Assay for Inhibitors of CDC-like Kinase 4 (Kinase-Glo Assay) (AID 1770); also: % is scaled to controls: 0 for no effect and ±100 for the full control effect; nearly all actives have a fitted effect of over 65% in size
Dual specificity protein kinase CLK4 (Homo sapiens), sequence (Q9HAZ1 whole entry, looked up): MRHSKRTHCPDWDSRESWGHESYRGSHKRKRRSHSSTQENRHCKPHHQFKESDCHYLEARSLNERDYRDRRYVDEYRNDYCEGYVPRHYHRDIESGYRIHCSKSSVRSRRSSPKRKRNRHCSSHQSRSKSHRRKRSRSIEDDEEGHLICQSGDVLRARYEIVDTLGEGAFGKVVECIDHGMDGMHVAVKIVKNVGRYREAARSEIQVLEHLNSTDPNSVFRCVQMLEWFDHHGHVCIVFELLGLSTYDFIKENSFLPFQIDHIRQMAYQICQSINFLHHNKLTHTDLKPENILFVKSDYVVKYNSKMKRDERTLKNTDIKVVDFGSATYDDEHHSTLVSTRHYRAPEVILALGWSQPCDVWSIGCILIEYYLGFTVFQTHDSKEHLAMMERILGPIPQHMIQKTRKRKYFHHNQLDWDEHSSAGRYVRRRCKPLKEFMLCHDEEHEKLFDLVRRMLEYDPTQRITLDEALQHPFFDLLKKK
In short: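 Inhibition was judged from remaining ATP, measured by Ultra-Glo luciferase bioluminescence after Clk4 (25 nM) had acted on RS peptide at 1 uM ATP for 4.5 hours, room temperature.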

[12] = biological target: Dual specificity protein kinase CLK4 (Homo sapiens) (UniProt Q9HAZ1); assay: qHTS Assay for Inhibitors of CDC-like Kinase 4 (ADP-Glo Assay) (AID 1771); also: nearly all actives have a fitted effect of over 70% in size; also: potency is read from the fitted curve at half-maximal effect
In short: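 Luminescence from ADP-Glo reports ADP produced by 25 nM Clk4 acting on 100 uM RS repeat peptide with 1 uM ATP over 1 hr at room temperature; residual ATP is depleted before ADP is converted to ATP for detection.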

[13] = biological target: Dual specificity protein kinase CLK4 (Homo sapiens) (UniProt Q9HAZ1); assay: qHTS Assay for Inhibitors of CDC-like Kinase 4 (ADP-FP Assay) (AID 1795);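 also: recombinant human CLK4 phosphorylating RS repeat peptide at 1 µM ATP; % is scaled to controls: 0 for no effect and ±100 for the full control effect; nearly all actives have a fitted effect of over 60% in size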
In short: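 Inhibition of ADP formation by 6.25 nM Clk4 is measured using 1 uM ATP and 100 uM RS repeat peptide over one hour. Produced ADP displaces a fluorescent tracer from antibody, lowering polarization.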

[14] = biological target: Ubiquitin carboxyl-terminal hydrolase 1 (Homo sapiens) (UniProt O94782); assay: Inhibitors of USP1/UAF1: Pilot qHTS (AID 504865);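 also: rhodamine fluorescence freed from ubiquitin-rhodamine substrate followed over time; top concentration of the series differs between compounds; % is scaled to controls: 0 for no effect and ±100 for the full control effect; nearly all actives have a fitted effect of over 35% in size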
Ubiquitin carboxyl-terminal hydrolase 1 (Homo sapiens), sequence (O94782 whole entry, looked up): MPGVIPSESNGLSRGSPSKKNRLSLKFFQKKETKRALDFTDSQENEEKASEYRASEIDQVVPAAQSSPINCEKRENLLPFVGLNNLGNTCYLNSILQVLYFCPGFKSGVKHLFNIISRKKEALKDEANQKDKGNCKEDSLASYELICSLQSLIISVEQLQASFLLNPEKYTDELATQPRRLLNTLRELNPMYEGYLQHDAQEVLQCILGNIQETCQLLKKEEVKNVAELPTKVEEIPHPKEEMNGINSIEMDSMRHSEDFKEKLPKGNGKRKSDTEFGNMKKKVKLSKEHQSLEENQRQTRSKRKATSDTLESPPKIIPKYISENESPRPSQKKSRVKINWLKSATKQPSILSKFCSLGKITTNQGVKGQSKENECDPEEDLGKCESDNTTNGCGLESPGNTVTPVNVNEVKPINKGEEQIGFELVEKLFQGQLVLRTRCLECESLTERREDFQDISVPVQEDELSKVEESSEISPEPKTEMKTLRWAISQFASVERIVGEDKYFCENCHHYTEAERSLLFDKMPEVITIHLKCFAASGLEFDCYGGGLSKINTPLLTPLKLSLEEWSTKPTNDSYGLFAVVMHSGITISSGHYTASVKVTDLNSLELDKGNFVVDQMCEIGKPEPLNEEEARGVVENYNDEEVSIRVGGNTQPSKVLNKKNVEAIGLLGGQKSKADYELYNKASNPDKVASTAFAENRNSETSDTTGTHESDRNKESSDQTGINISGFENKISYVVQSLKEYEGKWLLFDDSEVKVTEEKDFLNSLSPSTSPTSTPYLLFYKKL
In short: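 Kinetic fluorescence assay: 1nM USP1/UAF1, 15 min compound preincubation, then 150nM Ub-Rho; 480/540 nm.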

[15] = Primary qHTS for small molecule stabilizers of the endoplasmic reticulum resident proteome: Secreted ER Calcium Modulated Protein (SERCaMP) assay (AID 1508630); also: % is scaled to controls: 0 for no effect and ±100 for the full control effect
In short: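 GLuc-SERCaMP-expressing SH-SY5Y cells, pretreated 16 h with compound, are challenged with thapsigargin to empty ER calcium stores; after 4 h, coelenterazine is added directly to the medium and luminescence is imaged.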

[16] = biological target: Cytochrome P450 3A4 (Homo sapiens) (UniProt P08684); assay: qHTS Assay for Activators of Cytochrome P450 3A4 (AID 885); also: nearly all actives have a fitted effect of over 65% in size
Cytochrome P450 3A4 (Homo sapiens), sequence (P08684 whole entry, looked up): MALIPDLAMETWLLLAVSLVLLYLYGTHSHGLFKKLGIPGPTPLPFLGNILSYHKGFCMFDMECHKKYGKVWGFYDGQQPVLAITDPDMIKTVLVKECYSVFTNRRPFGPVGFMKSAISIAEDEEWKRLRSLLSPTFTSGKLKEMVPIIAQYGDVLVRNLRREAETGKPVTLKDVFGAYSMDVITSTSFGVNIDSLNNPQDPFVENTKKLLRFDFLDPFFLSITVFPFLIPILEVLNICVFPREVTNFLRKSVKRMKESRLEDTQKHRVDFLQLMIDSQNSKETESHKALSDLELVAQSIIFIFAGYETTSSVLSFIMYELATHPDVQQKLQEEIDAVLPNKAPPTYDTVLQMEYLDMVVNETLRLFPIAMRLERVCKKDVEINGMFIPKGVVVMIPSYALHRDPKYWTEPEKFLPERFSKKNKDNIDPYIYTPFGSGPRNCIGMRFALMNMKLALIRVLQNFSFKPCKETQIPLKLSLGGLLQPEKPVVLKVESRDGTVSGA
In short: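 20nM CYP3A4 + 25uM Luciferin-PPXE (=KM), 200mM KPO4; cpd 10 min RT; NADPH regen, 60 min RT; stop w/ detection buffer, 20 min; luminescence. Normalized to 57 uM ketoconazole.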

[17] = biological target: Rap guanine nucleotide exchange factor 3 (Homo sapiens) (UniProt O95398); assay: Confirmatory qHTS for antagonist of cAMP-regulated guanine nucleotide exchange factor 3 (EPAC1) (AID 1645880);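 also: plate controls were DMSO only for no effect and full effect of the ATA control for full effect; nearly all actives have a fitted effect of over 55% in size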
Rap guanine nucleotide exchange factor 3 (Homo sapiens), sequence (O95398 whole entry, looked up): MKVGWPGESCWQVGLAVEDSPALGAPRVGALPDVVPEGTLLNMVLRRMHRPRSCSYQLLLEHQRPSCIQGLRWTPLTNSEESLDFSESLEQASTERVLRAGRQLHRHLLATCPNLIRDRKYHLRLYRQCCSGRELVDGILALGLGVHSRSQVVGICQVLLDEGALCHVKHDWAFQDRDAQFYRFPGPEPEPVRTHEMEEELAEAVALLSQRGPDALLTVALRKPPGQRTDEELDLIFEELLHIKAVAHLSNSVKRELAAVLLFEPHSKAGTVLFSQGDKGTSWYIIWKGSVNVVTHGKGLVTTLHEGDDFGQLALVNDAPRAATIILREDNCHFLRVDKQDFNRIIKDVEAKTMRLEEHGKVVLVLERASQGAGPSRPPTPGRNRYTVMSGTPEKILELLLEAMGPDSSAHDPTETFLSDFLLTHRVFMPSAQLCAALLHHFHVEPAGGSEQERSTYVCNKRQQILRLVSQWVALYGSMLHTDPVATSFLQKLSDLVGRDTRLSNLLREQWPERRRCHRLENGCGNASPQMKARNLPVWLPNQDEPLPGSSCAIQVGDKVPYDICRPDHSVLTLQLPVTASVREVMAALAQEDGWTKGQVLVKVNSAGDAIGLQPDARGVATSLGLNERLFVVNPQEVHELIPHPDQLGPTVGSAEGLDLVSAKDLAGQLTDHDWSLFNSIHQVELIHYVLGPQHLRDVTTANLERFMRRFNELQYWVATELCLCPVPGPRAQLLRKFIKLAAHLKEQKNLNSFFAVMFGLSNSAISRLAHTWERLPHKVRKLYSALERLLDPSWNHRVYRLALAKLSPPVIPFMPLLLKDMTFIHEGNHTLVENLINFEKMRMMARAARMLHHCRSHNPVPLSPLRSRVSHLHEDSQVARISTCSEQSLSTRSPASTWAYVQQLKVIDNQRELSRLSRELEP
In short: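 Nucleotide exchange uses 100 nM EPAC1, 250 nM RAP1B-BODIPY-GDP and 50 uM GDP, with compounds in a concentration-titration series. After 5 min at room temperature, fluorescence (480 nm ex/540 nm em) is read every 5 min for 30 min. Data are normalized to control ATA and DMSO.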

[18] = biological target: Rap guanine nucleotide exchange factor 3 (Homo sapiens) (UniProt O95398); assay: Confirmatory qHTS for agonist of cAMP-regulated guanine nucleotide exchange factor 3 (EPAC1) (AID 1645881);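 also: EPAC1 catalysed release of BODIPY-GDP from Rap1B seen as fluorescence loss; 100% = effect of cAMP agonist control; nearly all actives have a fitted effect of over 75% in size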
[19] = biological target: Rap guanine nucleotide exchange factor 4 (Homo sapiens) (UniProt Q8WZA2); assay: Confirmatory qHTS for agonist of cAMP-regulated guanine nucleotide exchange factor 4 (EPAC2) (AID 1645884);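 also: nucleotide exchange releases bodipy-GDP from Rap1 and this lowers its fluorescence; % is scaled to controls: 0 for no effect and ±100 for the full control effect; nearly all actives have a fitted effect of over 65% in size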
[20] = biological target: Rap guanine nucleotide exchange factor 4 (Homo sapiens) (UniProt Q8WZA2); assay: Confirmatory qHTS for antagonist of cAMP-regulated guanine nucleotide exchange factor 4 (EPAC2) (AID 1645885); also: nearly all actives have a fitted effect of over 25% in size; also: potency is read from the fitted curve at half-maximal effect
[21] = measured here: cell count channel max response
[22] = measured here: lipid channel max response

COc1ncc2nc(-c3ccccc3)c(=O)n(C)c2n1
24.3%: max response [10, 22]
inactive: Potency [1] > 11.4 µM | activity change, negative = inhibition [2] -19.1% | activity change, negative = inhibition [4] 11.3% | activity, negative = inhibition [5] -14.9% | Potency [6] > 9.22 µM | Potency [7] > 46 µM | outcome [8] | Potency [9] | activity change, negative = inhibition [10] 6.24% | Potency [11] | Potency [12] | Potency [13] | Potency [14] | Potency [15]
20%: max response [10, 21]
active: Potency [3] 1.58 µM

COCCn1c(=O)c(-c2cccc(C#N)c2)nc2cnc(N(C)C)nc21
17.9%: max response [10, 22]
inactive: Potency [1] > 11.4 µM | activity change, negative = inhibition [2] -1.01% | activity change, negative = inhibition [4] -2.05% | activity, negative = inhibition [5] -10.5% | Potency [6] > 9.22 µM | Potency [7] > 46 µM | outcome [8] | Potency [9] | activity change, negative = inhibition [10] 3.6% | Potency [11] | Potency [12] | Potency [13] | Potency [14] | Potency [15]
16.6%: max response [10, 21]
active: Potency [3] 2 µM

O=c1c(-c2ccc(F)cc2)nc2cnc(Oc3cccc(Cl)c3)nc2n1C1CC1
-8.94%: max response [10, 21]
active: Potency [3] 0.316 µM
-12.9%: max response [10, 22]
inactive: Potency [1] > 11.4 µM | activity change, negative = inhibition [2] 25.5% | activity change, negative = inhibition [4] 16.4% | activity, negative = inhibition [5] -8.35% | Potency [6] > 9.22 µM | Potency [7] > 46 µM | outcome [8] | Potency [9] | activity change, negative = inhibition [10] 0.37% | Potency [11] | Potency [12] | Potency [13] | Potency [14] | Potency [15]

CN1CCN(c2ncc3ncc(=O)n(CCC#N)c3n2)CC1
inactive: Potency [1] > 11.4 µM | activity change, negative = inhibition [2] -10.2% | activity change, negative = inhibition [4] -4.67% | activity, negative = inhibition [5] -3.39% | Potency [6] > 9.22 µM | Potency [7] > 46 µM | outcome [8] | Potency [9] | activity change, negative = inhibition [10] 6.98% | Potency [11] | Potency [12] | Potency [13] | Potency [14] | Potency [15]
10.7%: max response [10, 22]
active: Potency [3] 31.6 µM
9.3%: max response [10, 21]

O=C(c1cnccn1)N1CCC[C@@]2(CCN(C(c3ccccc3)c3ccccc3)C2)C1
5.21%: max response [10, 22]
inactive: Potency [1] > 11.4 µM | activity change, negative = inhibition [2] 0.193% | activity change, negative = inhibition [4] 11.2% | activity, negative = inhibition [5] 16.5% | Potency [7] > 46 µM | outcome [8] | Potency [9] | Potency [16] | activity change, negative = inhibition [10] -1.1% | Potency [15] | Potency [17] | outcome [18] | outcome [19]
3.2%: max response [10, 21]
active: Potency [3] 15.8 µM

COc1ccccc1-c1cc(NCc2cccc(C)c2)ncn1
-16.7%: max response [10, 22]
active: Potency [3] 1.58 µM | Potency [12] 35.5 µM
4.86%: max response [10, 21]
inactive: Potency [1] > 11.4 µM | activity change, negative = inhibition [2] -9.64% | activity change, negative = inhibition [4] 1.95% | activity, negative = inhibition [5] -2.82% | Potency [6] > 46 µM | Potency [7] > 46 µM | outcome [8] | Potency [16] | activity change, negative = inhibition [10] -23.2% | Potency [15] | Potency [17] | Potency [20]

Cc1nc2cnc(N(C)C)nc2n(CCC#N)c1=O
4.56%: max response [10, 21]
inactive: Potency [1] > 11.4 µM | activity change, negative = inhibition [2] -8.9% | activity change, negative = inhibition [4] -13.7% | activity, negative = inhibition [5] -1.16% | Potency [6] > 9.22 µM | Potency [7] > 46 µM | outcome [8] | Potency [9] | activity change, negative = inhibition [10] 2.74% | Potency [11] | Potency [12] | Potency [13] | Potency [14] | Potency [15]
active: Potency [3] 10 µM
5.95%: max response [10, 22]

Cn1cc(-c2nc3cncnc3n(Cc3ccc(F)cc3)c2=O)c2ccccc21
15.3%: max response [10, 21]
20.1%: max response [10, 22]
active: Potency [3] 1.26 µM
inactive: Potency [1] > 11.4 µM | activity change, negative = inhibition [2] -19.3% | activity change, negative = inhibition [4] -18.4% | activity, negative = inhibition [5] -7.96% | Potency [6] > 9.22 µM | Potency [7] > 46 µM | outcome [8] | activity change, negative = inhibition [10] 6.13% | Potency [11] | Potency [12] | Potency [13] | Potency [14] | Potency [15]

O=c1c(-c2cc(F)cc(F)c2)nc2cnc(N3CCNCC3)nc2n1Cc1cccs1
-11.3%: max response [10, 21]
active: activity change, negative = inhibition [2] 98% [activator] | Potency [20] 55.5 µM
inactive: Potency [1] > 11.4 µM | Potency [7] > 46 µM | outcome [8] | Potency [16] | activity change, negative = inhibition [10] -29.8% | Potency [15] | outcome [18]
-33.5%: max response [10, 22]

COCCn1c(=O)c(-c2cccs2)nc2cnc(N(C)C)nc21
28.7%: max response [10, 22]
active: Potency [3] 2 µM
inactive: Potency [1] > 11.4 µM | activity change, negative = inhibition [2] -5.67% | activity change, negative = inhibition [4] 10.2% | activity, negative = inhibition [5] -4.44% | Potency [6] > 9.22 µM | Potency [7] > 46 µM | outcome [8] | Potency [9] | Potency [16] | activity change, negative = inhibition [10] 3.99% | Potency [11] | Potency [12] | Potency [13] | Potency [15] | Potency [17] | Potency [20]
26.2%: max response [10, 21]
